# Assay outcomes (PubChem BioAssay)
# D2 ag-1 – activates the human D2 dopamine receptor. P14416. 360,000 compounds, 0.084% hits. DiscoveRx PathHunter D2 beta-arrestin, luminescence, 90 min; 100% = 57 uM dopamine signal. activation, % (test concentration not listed); in the data active = activation above about 40%; inconclusive = between about 15% and that limit
# Target sequence (P14416 whole entry, looked up): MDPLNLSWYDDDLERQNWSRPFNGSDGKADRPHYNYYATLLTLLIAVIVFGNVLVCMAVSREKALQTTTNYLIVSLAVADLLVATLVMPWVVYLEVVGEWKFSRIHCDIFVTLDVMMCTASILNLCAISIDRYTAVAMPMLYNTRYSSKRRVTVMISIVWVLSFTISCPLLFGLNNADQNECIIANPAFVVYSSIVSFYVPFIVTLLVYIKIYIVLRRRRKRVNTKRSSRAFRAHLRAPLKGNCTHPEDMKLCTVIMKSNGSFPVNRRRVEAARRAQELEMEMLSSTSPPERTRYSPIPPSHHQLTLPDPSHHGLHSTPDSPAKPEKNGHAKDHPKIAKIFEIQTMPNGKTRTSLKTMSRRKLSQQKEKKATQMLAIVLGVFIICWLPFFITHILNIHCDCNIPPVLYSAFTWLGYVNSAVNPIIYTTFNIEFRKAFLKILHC
#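 DiscoveRx PathHunter D2 beta-arrestin cells (2,100/well) attached overnight, then compound-stimulated 90 min at 37 C in HBSS/10 mM HEPES/0.1% Tween-20 buffer; beta-galactosidase complementation read by luminescence after 1 h at ambient temperature. Dopamine 57 uM final (EC100) as control.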
# D2 PAM-1 – human D2 receptor positive allosteric modulation; potentiation, % (concentration not given with the values); 360,000 compounds, 0.23% hits; P14416; AID 624464; DiscoveRx D2 beta-arrestin cells, luminescence, 90 min; 100% = 57 uM dopamine signal; in the data active = potentiation above about 50%; inconclusive = mostly about 30% to 49%
#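 D2 cells co-treated with compound plus 50 nM dopamine (EC20) for 90 min at 37 deg C to detect potentiation. Beta-arrestin recruitment was read as enzyme-fragment luminescence after 1 h at ambient temperature. Full response was set by 57 uM dopamine.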
# B2AR arrestin – beta2AR (human) beta-arrestin recruitment activity; P07550; 330,000 compounds, 0.02% hits; Potency, µM (doses to about 46.1 µM), actives largely listed as activators; beta-arrestin recruitment to beta2AR, cell-based reporter; active = well fitted activation curve with a large enough effect; inconclusive = small, poorly fitted or top-dose-only effect; note: nearly all actives have a fitted effect of over 65% in size
# D2 ag-2 – D2 dopamine receptor (human) agonism; P14416; 340,000 compounds, 0.53% hits; activation, % at 2 µM; HEK293 T-REx D2 cells, calcium flux agonist mode;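 active = activation over 3 SD above normal in the single-dose calcium agonist read, cut at about 30% in these data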
#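 Tetracycline-induced HEK293 Trex cells with D2 receptor force-coupled to calcium signaling, plated overnight at 30 C and loaded with no-wash calcium dye. Calcium flux read kinetically for 180 s after compound addition; responses flag agonists.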
# D2 PAM-2 – D2 dopamine receptor (human) potentiation; P14416; 340,000 compounds, 0.34% hits; HEK293 T-REx D2, calcium flux, EC20 dopamine potentiation; potentiation, % at 10 µM;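 active = potentiation over 3 SD above the plate norm, cut at about 30% in these data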
#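 Using a no-wash calcium dye in inducible, force-coupled HEK293 Trex cells expressing D2, we tracked fluorescence each second for 180 s after compound, then for 180 s after EC20 dopamine to detect augmented signalling.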
# D2 antagonist – antagonizes the human D2 dopamine receptor. HEK293 TREx D2 cells, calcium flux, dopamine EC80. 340,000 compounds, 2% hits. P14416. inhibition, % at 10 µM; in the data active = inhibition above about 30%; inactive = below that, where a call was filed
#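 HEK293 T-REx D2 cells, tet-induced, calcium dye no-wash. Cpd pintool add, 180 s kinetic, then EC80 DA, 180 s kinetic. Ca flux read.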
# Hits are given with their value; - = inactive; ? = inconclusive; . = no result given. Hits are enriched below; roughly 2.4% of the tested compounds scored in any of these assays.
SMILES,D2 ag-1,D2 PAM-1,B2AR arrestin,D2 ag-2,D2 PAM-2,D2 antagonist
CN1C(=O)c2ccc(NC(=O)c3cccc(N4C(=O)CCC4=O)c3)cc2C1=O,-,-,-,-,-,-
COc1ccccc1NC(=O)NCCN1CCN(c2cccc(Cl)c2)CC1,-,-,-,-,-,53
O=C(NCCc1ccc(Cl)cc1)c1ccc(S(=O)(=O)N2CCCC2)cc1,-,-,-,-,-,-
CN1CCC(NC(=O)c2cccc(Oc3ccccc3)c2)CC1,-,-,-,-,-,70
COc1cccc(NC(=O)CN(C)C(=O)CSc2nc(C)cc(C)n2)c1,-,-,-,-,-,41
Cc1cccc(C(O)C(O)c2cccc(C)n2)n1 (centres undefined),-,-,.,.,.,.
O=C(c1ccccc1)N1CCN(S(=O)(=O)N2CCCCC2)CC1,-,-,-,-,-,-
CCc1ccc(S(=O)(=O)Nc2nccs2)cc1,-,-,-,-,38,-
CCOC(=O)c1c(NC(=O)CC(C)C)sc(C(C)=O)c1C,-,-,-,-,37,-
COc1ccc(-c2nc(C)c(CCNC(=O)C(=O)Nc3ccccc3OC)s2)cc1,.,.,.,-,-,.
CC(NC(=O)c1cccs1)C(c1cccs1)N1CCN(Cc2ccccc2)CC1 (centres undefined),-,-,-,-,-,-
COc1cc(C)c(Cl)c(C)c1S(=O)(=O)NCc1cccnc1,-,-,-,-,31.7,-
COc1cccc(C(=O)NC(=S)Nc2ccc(N3CCCC3)cc2)c1,-,-,-,-,-,56.5
COc1cc(NS(=O)(=O)c2ccc(NC(=O)/C=C/c3ccc([N+](=O)[O-])cc3)cc2)ncn1,-,101.6,-,-,-,-
O=C(O)c1cccc(N/N=C/c2cccc3ccccc23)c1,-,-,-,-,47.4,-
C(=N\Nc1nc(-c2ccccc2)cs1)/c1cccs1,-,63,-,-,-,-
CC(C)CCNC(=O)Cc1ccccc1[N+](=O)[O-],-,-,-,-,33,-
O=c1nc(Nc2cccc(Cl)c2)oc2cc(Cl)oc(=O)c12,-,-,-,-,-,32
CCOc1ccc(-n2c(Cc3cc(=O)[nH]c(=O)[nH]3)nnc2SCC)cc1,-,-,-,-,-,40
CCOC(=O)/C(N=Nc1ccc2c(c1)OCO2)=C(\C)O,-,-,-,-,118.5,-
O=C(O)CCSc1nc(C(F)(F)F)cc(=O)n1-c1ccccc1,-,-,-,-,-,32.7
COc1ccc(OC)c(S(=O)(=O)N2CCN(c3c(C)cccc3C)CC2)c1,-,-,-,-,-,35.7
COc1ccc(C(=O)N2C=Cc3ccccc3C2C(N)=O)cc1 (centres undefined),-,-,.,.,.,.
Cn1c(C(=O)NCCN2CCc3ccccc3C2)cc2c(=O)n(C)c3ccccc3c21,-,-,-,-,-,48
C/C(=N\NC(=O)c1c(C)nc2ccccn12)c1ccccc1F,-,-,-,-,-,31.5
SMILES,D2 ag-1,D2 PAM-1,B2AR arrestin,D2 ag-2,D2 PAM-2,D2 antagonist
Cc1ccc(NC(=O)C2CC(=O)NC(N3CCc4ccccc43)=N2)cc1 (centres undefined),-,-,-,-,-,44
CCn1c(C)nc2cc(C(=O)NNC(=O)CCC3CCCCC3)ccc21,-,-,-,-,-,-
CCOc1cc(CN2CCN(c3cccc(C(F)(F)F)c3)CC2)ccc1OC,-,-,-,-,-,-
O=C(c1cc(S(=O)(=O)N2CCOCC2)ccc1Cl)N1CCN(c2ccccn2)CC1,-,-,-,-,-,-
CCOc1ccc(CCNC(=O)c2cnc3sc(N4CCCC4)nn3c2=O)cc1,.,.,.,-,-,.
COc1ccccc1CCNC(=O)Cn1ccc2cc(S(=O)(=O)N3CCC(C)CC3)ccc21,-,-,-,-,34,-
CCOCC(=O)Nc1ccc2c(c1)OCCO2,-,-,-,-,-,-
CC(NC(=O)C1CCN(C(=O)c2ccc(F)cc2)CC1)c1ccc(-n2ccnc2)cc1 (centres undefined),-,-,-,-,-,31
Cc1ccc(-n2ncc3c(=O)n(CC(=O)N(C)C)cnc32)cc1,-,-,-,-,-,-
O=C(COC(=O)c1ccccc1N1C(=O)C2C3CCC(C3)C2C1=O)c1ccccc1 (centres undefined),-,-,-,-,-,-
COc1ccc(C(NC(=O)C2CCN(CCOc3ccc(F)cc3)CC2)c2cccs2)cc1 (centres undefined),-,-,.,.,.,.
c1ccc(Cc2nnc3sc(-c4cccs4)nn23)cc1,-,-,-,-,-,73.1
COc1ccc(Cc2noc(-c3ccccc3)n2)cc1OC,-,-,-,-,-,33
O=S(=O)(Nc1c(O)ccc2ccccc12)c1ccccc1,42,-,.,.,.,.
COc1cccc(-c2csc(NNC(=O)c3cccs3)n2)c1,-,-,-,-,-,-
CCOC(=O)C(=Cc1ccc(-n2cncn2)cc1)C(=O)OCC,-,-,-,-,-,-
O=C(CSc1nnc(Cc2cc(=O)[nH]c(=O)[nH]2)n1-c1ccc(Cl)cc1)N1CCc2ccccc21,.,.,-,-,-,-
COc1ccccc1CC(Cc1nc2ccccc2[nH]1)c1nc2ccccc2[nH]1 (centres undefined),-,-,-,-,-,-
Cc1nn(Cc2ccccc2Cl)c2sc(C(=O)Nc3nccs3)cc12,-,-,-,-,-,38
C1CNCCNCCCNCCNC1,.,.,-,-,-,46
Cc1[nH]oc(=O)c1N=Nc1ccccc1,-,57,-,-,-,-
Nc1ccc(C(=O)N/N=C/c2sc(N3CCOCC3)nc2-c2ccccc2)cc1,-,-,-,-,-,-
CC(C)c1cnc2c(c1SCC(=O)NC(C)(C)C)c(=O)n(C)c(=O)n2C,.,.,.,-,-,.
CCCN1C2CCCC1CC(NC(=O)c1ccccc1)C2 (centres undefined),-,-,-,-,-,30.1
CCS(=O)(=O)CCSc1nc(C)cc(C)c1C#N,-,-,-,-,-,-
Cc1nc(-c2ccc(NC(=O)c3ccccc3Br)cc2)cs1,-,-,-,.,.,.
CN(C)C(=O)CSc1ccc(S(=O)(=O)N2CCCC2)cn1,-,-,-,-,-,-
O=C(O)c1ccc(Cl)c(NC(=S)NC(=O)c2ccccc2[N+](=O)[O-])c1,-,-,-,-,-,-
CCOc1ccc(CNS(=O)(=O)c2cc(CN3C(=O)c4cccnc4C3=O)ccc2OC)cc1,-,-,-,.,.,.
